An excerpt weighted towards active compounds, which were near 2.5% of everything screened.
BJeLR viability – compounds reducing viability of BJeLR cells; BJeLR fibroblasts viability, CellTiterGlo ATP luminescence, 48 h; HRASV12, hTERT and SV40 LT/ST transformed; viability loss activity score, % (test concentration not listed); 30,000 tested, 0.64% active; AID 2275; in the data active = viability loss activity score above about 50%;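 also: higher score means fewer live cells and less ATP luminescence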
ROS inducer – cancer cell ROS induction. U2OS ROS induction, H2DCF-DA fluorescence. ROS induction (% of piperlongumine), % at 10 µM. 46,000 tested, 2% active. AID 624156; in the data active = ROS induction above about 79%, passing the limit was not always enough;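 also: 0% = DMSO vehicle median and 100% = reference compound median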
MITF inhib – MITF inhibition; TRPM1 promoter luciferase, luminescence, 24 h; inhibition, % (no concentration beside the values); 37,000 tested, 0.28% active; in the data active = inhibition above about 85%;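 also: human melanocyte line stably carrying TRPM1 promoter luciferase reporter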
YB-1 expr inh – YB-1 expression inhibition | AID 434959 | U2OS, qRT-PCR YB-1 vs CDIP delta delta Cp, 16 h; active compounds read high; zero = DMSO, each unit about twofold | delta delta Cp (YB-1 minus CDIP) (test concentration not listed) | 30,000 tested, 0.37% active;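 active = delta delta Cp rounded down to an integer at or above 3, about 3 SD of DMSO wells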;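 also: higher means less YB-1 transcript or more CDIP transcript relative to DMSO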
* hit, by the source's call; ? = inconclusive; . = no result given.

SMILES	BJeLR viability	ROS inducer	MITF inhib	YB-1 expr inh
CCN1CCN(C(=O)CS(=O)Cc2nc(-c3ccccc3)oc2C)CC1 (stereo not given)	5	.	.	.
COc1ccc(CCC(=O)Nc2ccc3nc(N4CCC(C)CC4)cc(C)c3c2)cc1	7	.	.	.
C[C@H]1CN([C@@H](C)CO)C(=O)Cc2cc(NC(=O)Cc3cn(C)c4ccccc34)ccc2O[C@H]1CN(C)C(=O)Nc1ccc(C(F)(F)F)cc1	.	100*	30	-0.42
C[C@H](CO)N1C[C@H](C)[C@@H](CN(C)Cc2ccc(Oc3ccccc3)cc2)Oc2c(NC(=O)Nc3ccccc3)cccc2C1=O	7	101*	27	0.089
Cc1ccc(S(=O)(=O)Nc2ccc3c(c2)C(=O)N([C@H](C)CO)C[C@H](C)[C@@H](CN(C)S(=O)(=O)c2ccccc2)OCCCC[C@@H](C)O3)cc1	.	137*	16	-0.22
C=C1C2=C(O[C@H](/C(C)=C/C(C)CC(C)CC)[C@@H](O)[C@@H]2O)C(=O)N1OC (stereo not given in full)	0	149*	-2	-0.38
C=CCNC(=O)[C@@H]1[C@H]2C(=O)O[C@H](c3ccccc3)[C@H](c3ccccc3)N2[C@H](c2ccc(OCCO)cc2)[C@@]12C(=O)N(C(=O)OCCOC)c1ccc(C#Cc3ccc(OC)cc3)cc12	.	9	.	0.59
Cc1cc(OCC(=O)N(Cc2ccc(Cl)cc2)Cc2ccco2)cc(C)c1Cl	-3	14	.	.
CN(C)CCNC(=O)c1ccc2c(=O)n(Cc3ccc4c(c3)OCO4)c(=S)[nH]c2c1	-6	-10	.	.
O=C(O)CCS(=O)(=O)c1nc(-c2ccccc2)cc(C(F)(F)F)n1	.	1	-24	.
Cc1ccc(S(=O)(=O)N(C)C[C@H]2Oc3ccc(NC(=O)Cn4cnnn4)cc3CC(=O)N([C@@H](C)CO)C[C@@H]2C)cc1	.	-2	-5	-0.073
O=C(Nc1ccc(N2CCCCC2)cc1)c1ccncc1	11	87*	16	-0.5
C[C@H]1CN([C@@H](C)CO)C(=O)c2cc(NC(=O)C3CCCCC3)ccc2O[C@@H]1CN(C)Cc1ccc(-c2ccccc2)cc1	-1	?	13	-0.24
Cc1ccc2c(c1)c1nnc(SCCN3CCOCC3)nc1n2Cc1ccccc1	.	113*	3	.
Cc1cccc(NC(=O)C23CC4CC(C2)CC(n2nnc(C)n2)(C4)C3)c1	-5	.	.	.
Cc1sc2ncn(CC(=O)Nc3ccc(Oc4ccccc4)cc3)c(=O)c2c1C	.	17	16	.
C[C@@H]1CN([C@@H](C)CO)C(=O)Cc2cc(NC(=O)c3ccncc3)ccc2O[C@@H]1CN(C)Cc1ccc(Oc2ccccc2)cc1	.	5	12	-0.065
CCn1cc(CCCC(=O)NCCC2=CCCCC2)c2ccccc21	-4	-7	.	.
CC1C/C(=C/c2cccn2C)C(=O)/C(=C/c2cccn2C)C1 (stereo not given)	-8	261*	.	.
CCn1c(=O)cc(SCC(=O)NCCc2ccc(C)cc2)c2ccccc21	0	-10	.	.
C[C@H]1CN([C@@H](C)CO)C(=O)c2cccc(NC(=O)Nc3ccc4c(c3)OCO4)c2O[C@H]1CN(C)Cc1ccc(-c2ccccc2)cc1	4	102*	-22	0.58
C[C@H](CO)N1C[C@H](C)[C@H](CN(C)C(=O)Nc2ccc3c(c2)OCO3)Oc2ncc(/C=C/c3ccccc3)cc2C1=O	.	120*	.	0.45
COc1cc(C(=O)Nc2ccc(Oc3ncnc4sc(C)c(C)c34)cc2)cc(OC)c1OC	.	104*	12	.
Cc1cc(C(=O)Nc2cccc3c2O[C@@H](CN(C)Cc2ccc(C(=O)Nc4ccccc4N)cc2)[C@H](C)CN([C@H](C)CO)C3=O)n(C)n1	.	29	0	-0.11
CCOc1ccc(-n2cc(-c3ccccc3)c3c(SCC)ncnc32)cc1	-6	.	.	.
SMILES	BJeLR viability	ROS inducer	MITF inhib	YB-1 expr inh
Cc1ccc2[nH]c(=O)c3cc(C(=O)N(C)c4cccc(Cl)c4)sc3c2c1	38	27	.	.
CCc1ccc2oc(-c3ccccc3)cc(=NCc3cccnc3)c2c1	2	.	.	.
C[C@H]1CN([C@@H](C)CO)C(=O)c2cc(NC(=O)Cc3ccccc3)ccc2O[C@@H]1CN(C)Cc1ccc(Oc2ccccc2)cc1	-2	190*	10	-0.31
CCc1cccc(C)c1NC(=O)CCC(=O)N1CCOc2ccccc21	-3	-9	.	.
COCCOC(=O)N1C(=O)[C@@]2(c3cc(C#CC4=CCCCC4)ccc31)[C@H](c1ccccc1OCCO)N1[C@H](c3ccccc3)[C@H](c3ccccc3)OC(=O)[C@H]1[C@@H]2C(=O)NC[C@H](O)c1ccccc1	.	144*	.	-0.21
CCOC(=O)c1c(-c2ccccc2)oc2ccc(O)c(CSCC(=O)Nc3ccccc3)c12	-4	20	20	9.6*
COc1ccc(C2C(C(=O)NC3CCCCCC3)CCC(=O)N2c2ccc(OC)cc2)cc1 (stereo not given)	0	-22	.	.
C[C@H](CO)N1C[C@H](C)[C@H](CN(C)S(=O)(=O)c2ccc(Cl)cc2)Oc2ccc(NC(=O)Cn3cnnn3)cc2CC1=O	.	126*	-5	0.051
C[C@H](CO)N1C[C@H](C)[C@H](CN(C)CC2CCCCC2)Oc2ccc(NC(=O)Nc3ccc(C(F)(F)F)cc3)cc2CC1=O	.	153*	22	0.18
CC1Oc2c3c(c4c(-c5ccccc5)cc(=O)oc4c2C(=O)C1C)OC(C)(C)C=C3 (stereo not given)	.	114*	.	-0.68
C[C@H](CO)N1C[C@H](C)[C@H](CN(C)C(=O)Nc2ccc(C(F)(F)F)cc2)Oc2ccc(NC(=O)NC3CCCCC3)cc2C1=O	.	99*	22	-0.59
C[C@H](CO)N1C[C@H](C)[C@H](CN(C)C(=O)Nc2ccc(F)cc2)Oc2ncc(-c3ccccc3)cc2C1=O	.	42	.	0.11
Cc1cc(C(=O)Nc2cccc3c2O[C@H](CN(C)Cc2ccc(C(=O)Nc4ccccc4N)cc2)[C@@H](C)CN([C@@H](C)CO)C3=O)n(C)n1	.	189*	11	-0.58
C[C@H](CO)N1C[C@H](C)[C@@H](CN(C)C(=O)Nc2ccc(C(F)(F)F)cc2)Oc2ccc(NC(=O)NC3CCCCC3)cc2C1=O	.	36	17	0.065
Cc1cc(C(=O)Nc2cccc3c2O[C@H](CN(C)Cc2ccc(C(=O)Nc4ccccc4N)cc2)[C@@H](C)CN([C@H](C)CO)C3=O)n(C)n1	.	130*	1	-0.22
CCOC(=O)CSc1nc(Nc2ccc(OC)cc2)c2cnc(N(CC)CC)nc2n1	-2	?	8	0.2
CC(C)NC(=O)N(C)C[C@H]1Oc2c(NC(=O)Nc3ccc(F)cc3)cccc2C(=O)N([C@@H](C)CO)C[C@H]1C	-9	-14	4	4.3*
O=C(Nc1ccccc1)c1cc([N+](=O)[O-])ccc1Cl	-3	1	-7	0.17
CCOc1ccc(S(=O)(=O)NCc2ccccc2)cc1-c1nc2c(C(C)(C)C)nn(C)c2c(=O)[nH]1	-3	201*	76	-0.45
C[C@@H]1CN([C@H](C)CO)C(=O)Cc2cc(N(C)C)ccc2O[C@@H]1CN(C)C(=O)NC1CCCCC1	.	108*	3	0.2
COc1ccc(S(=O)(=O)Nc2ccc3c(c2)C(=O)N([C@@H](C)CO)C[C@@H](C)[C@H](CN(C)S(=O)(=O)c2ccc(F)cc2)O3)cc1	0	2	-8	0.1

Assay outcomes from PubChem.
